Assay [1] relates to TRPC4 beta (transient receptor potential cation channel C4), mouse. Briefly: activators of mouse TRPC4 channel, confirmation, cell-based, Fluo4 calcium, HEK293 TRPC4beta/mu-opioid, duplicates, 10 µM (AID 2426;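 active = fluorescence ratio normalized to control raised more than 50% in primary screen plus both repeat runs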;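 as to activation: percent rise of integrated ratio over buffer wells lacking compound which define 0%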). As to conditions: Fluo4 calcium fluorescence, at 10 µM; stronger effect = higher value.
For assay [2], the system named is transient receptor potential cation channel C4 beta (TRPC4), mouse. Briefly: activators of mouse TRPC4 channel, confirmation, cell-based, second round, Fluo4, HEK293 TRPC4beta/mu-opioid, 1 µM (AID 2461;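 active = primary screen active and over 50% activation in each of two duplicate runs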). As to conditions: Fluo4 calcium fluorescence, at 1 µM; stronger effect = higher value.
Assay [3] relates to TRPC4 (transient receptor potential cation channel C4 beta), mouse. Briefly: positive allosteric modulators of mouse TRPC4, confirmation, cell-based, second round, Fluo-4, HEK293 TRPC4beta/mu-opioid, 1 µM (AID 2554;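 active = primary screen hit whose fluorescence ratio, in both repeats, exceeds the weak agonist control mean by 3 SD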). As to conditions: DAMGO EC20, Fluo-4 calcium flux, at 1 µM; stronger effect = higher value. For orientation: A change in cytosolic calcium serves as a functional read-out for many receptors and channels.

Assay [4] deals with TRPC4 beta (transient receptor potential cation channel C4), mouse. Briefly: positive allosteric modulators of mouse TRPC4, confirmation, cell-based, Fluo-4, HEK293 TRPC4beta/mu-opioid (AID 2555;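 active = primary screen hit whose calcium fluorescence ratio, in both repeats, exceeds the weak agonist control mean by 3 SD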). The settings on record: DAMGO EC20, Fluo-4 calcium flux, at 10 µM; stronger effect = higher value.
For assay [5], the target named is Short transient receptor potential channel 4 (Mus musculus) (UniProt Q9QUQ5). Briefly: inhibitors of mouse TRPC4 channel, confirmation, cell-based, Fluo4, HEK293 TRPC4beta/mu-opioid (AID 2636;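 active = calcium signal cut by more than 3 SD below the full-agonist control yet still positive, in both repeats and the earlier primary screen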). The settings on record: DAMGO, Fluo4 calcium flux, at 10 µM; stronger effect = higher value.
Sequence of Short transient receptor potential channel 4 (Mus musculus) (Q9QUQ5 whole entry, looked up): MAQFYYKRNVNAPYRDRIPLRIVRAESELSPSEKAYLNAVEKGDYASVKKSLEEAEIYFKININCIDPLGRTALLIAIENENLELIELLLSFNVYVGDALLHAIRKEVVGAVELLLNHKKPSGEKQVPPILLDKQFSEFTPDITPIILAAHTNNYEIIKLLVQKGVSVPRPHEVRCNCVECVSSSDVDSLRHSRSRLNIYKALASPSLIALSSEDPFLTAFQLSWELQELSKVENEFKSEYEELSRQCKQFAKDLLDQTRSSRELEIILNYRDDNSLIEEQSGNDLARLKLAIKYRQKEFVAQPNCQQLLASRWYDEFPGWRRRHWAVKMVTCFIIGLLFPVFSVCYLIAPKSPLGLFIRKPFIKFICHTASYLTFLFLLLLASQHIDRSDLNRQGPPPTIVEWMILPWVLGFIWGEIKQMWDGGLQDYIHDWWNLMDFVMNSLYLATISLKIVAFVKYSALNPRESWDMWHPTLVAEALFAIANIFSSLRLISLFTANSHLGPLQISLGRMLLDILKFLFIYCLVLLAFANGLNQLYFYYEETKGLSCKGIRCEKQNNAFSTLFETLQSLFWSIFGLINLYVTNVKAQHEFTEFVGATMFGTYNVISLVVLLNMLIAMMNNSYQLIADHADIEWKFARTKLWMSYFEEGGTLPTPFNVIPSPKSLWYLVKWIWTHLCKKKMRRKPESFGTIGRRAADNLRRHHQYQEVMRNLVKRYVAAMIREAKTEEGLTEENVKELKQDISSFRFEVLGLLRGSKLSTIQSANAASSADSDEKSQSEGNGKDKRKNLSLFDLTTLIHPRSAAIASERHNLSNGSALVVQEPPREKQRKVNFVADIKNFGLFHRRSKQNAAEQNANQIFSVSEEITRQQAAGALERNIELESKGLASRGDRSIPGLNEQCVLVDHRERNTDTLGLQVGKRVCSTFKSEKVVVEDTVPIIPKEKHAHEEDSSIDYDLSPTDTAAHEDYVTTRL
Assay [6] has the same target. Briefly: inhibitors of mouse TRPC4 channel, confirmation, cell-based, second round, Fluo4, HEK293 TRPC4beta/mu-opioid, 1 µM (AID 2637;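 active = calcium signal ratio cut to more than 3 SD under the fully stimulated control mean yet still positive, in both repeats and the primary screen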;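 as to inhibition: percent of integrated ratio relative to wells lacking test compound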). The settings on record: Fluo4 calcium flux, DAMGO, at 1 µM; stronger effect = higher value.
Assay [7] shares this target. Briefly: mouse TRPC4 channel activators, dose response, cell-based, HEK293 TRPC4/mu-opioid, Fluo-4 calcium (AID 434937;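 active = primary screen activator hit with a dose response curve and TRPC4 channel activation at any tested dose; inactive = no activation, no dose response, or not a primary hit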).
Assay [8] shares this target. Briefly: TRPC4 positive allosteric modulators, dose response, cell-based, HEK293 TRPC4/mu-opioid, Fluo-4 calcium, EC20 DAMGO (AID 434941;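 active = earlier screen potentiator hit that boosts the TRPC4 ion channel at some dose, with a dose response; inactive = no potentiation, no dose response, or not a prior hit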;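 also: calcium entry triggered by an EC20 dose of DAMGO at the co-expressed mu-opioid receptor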).
In assay [9] the target is Short transient receptor potential channel 6 (Mus musculus) (UniProt Q61143). Briefly: inhibition of mouse TRPC6 channel, confirmation, selectivity assay for TRPC4 inhibitor project, cell-based, HEK293, membrane potential dye, duplicate (AID 434948;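 active = active in primary screen and both duplicates, each dropping signal beyond three positive-control SD with fluorescence still positive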). As to conditions: HEK293 TRPC6, membrane potential dye fluorescence, at 10 µM, stimulated with maximal-effect acetylcholine; stronger effect = higher value.
Sequence of Short transient receptor potential channel 6 (Mus musculus) (Q61143 whole entry, looked up): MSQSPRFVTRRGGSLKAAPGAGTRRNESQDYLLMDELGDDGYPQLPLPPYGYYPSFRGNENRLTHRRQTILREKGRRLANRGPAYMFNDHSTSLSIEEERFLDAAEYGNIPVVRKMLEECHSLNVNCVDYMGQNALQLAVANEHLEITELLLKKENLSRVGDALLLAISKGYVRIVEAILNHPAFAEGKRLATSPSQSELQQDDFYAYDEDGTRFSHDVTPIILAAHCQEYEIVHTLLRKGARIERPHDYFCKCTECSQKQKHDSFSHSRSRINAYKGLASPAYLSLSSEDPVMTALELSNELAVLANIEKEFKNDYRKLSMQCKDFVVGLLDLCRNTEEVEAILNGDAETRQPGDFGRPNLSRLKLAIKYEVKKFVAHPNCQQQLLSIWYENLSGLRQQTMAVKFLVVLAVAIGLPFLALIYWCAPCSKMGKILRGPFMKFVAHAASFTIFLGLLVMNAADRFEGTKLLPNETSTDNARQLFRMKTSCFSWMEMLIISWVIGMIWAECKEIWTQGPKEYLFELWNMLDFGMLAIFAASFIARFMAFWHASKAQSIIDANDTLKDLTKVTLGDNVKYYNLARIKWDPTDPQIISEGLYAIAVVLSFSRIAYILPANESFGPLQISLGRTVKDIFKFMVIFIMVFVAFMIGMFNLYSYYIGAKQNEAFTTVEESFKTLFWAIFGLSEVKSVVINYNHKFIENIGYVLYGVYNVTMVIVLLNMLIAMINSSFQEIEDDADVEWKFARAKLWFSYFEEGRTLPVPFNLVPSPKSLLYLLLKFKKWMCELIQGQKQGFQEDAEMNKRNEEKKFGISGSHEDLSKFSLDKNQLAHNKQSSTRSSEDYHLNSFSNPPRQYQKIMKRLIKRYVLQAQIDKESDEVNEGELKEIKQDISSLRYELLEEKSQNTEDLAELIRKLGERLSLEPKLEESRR

For assay [10] the target is unchanged. Briefly: activation of mouse TRPC6 channel, confirmation, selectivity assay for TRPC4 activator project, cell-based, HEK293, membrane potential dye, duplicate (AID 434950).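 As to activation: 0% = buffer only wells and 100% = acetylcholine maximal-effect wells.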 The settings on record: HEK293 TRPC6, membrane potential fluorescence, at 10 µM; stronger effect = higher value.
Assay [11] shares this target. Briefly: TRPC6 potentiation by TRPC4 potentiator hits, confirmation, selectivity assay for TRPC4 potentiator project, HEK293 cells, membrane potential dye, duplicate (AID 434952;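 active = compound raising the membrane signal above positive-control mean plus 3 SD in both repeats, and a primary screen hit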). As to conditions: HEK293 TRPC6, membrane potential dye fluorescence, at 10 µM, maximal acetylcholine added after compound; stronger effect = higher value.
In assay [12] the target is Short transient receptor potential channel 4 (Mus musculus) (UniProt Q9QUQ5). Briefly: calcium flux activators in TRPC4/5HT1a cells, counter-screen for TRPC4 activator project, cell-based, second counter screen, HEK293 TRPC4/5HT1a, Fluo-4 (AID 434977;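 active = calcium signal rise above buffer-control mean plus 5 SD in both duplicates, and also a hit in the primary screen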;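 as to activation: plate controls were assay buffer for no effect and maximal serotonin response for full effect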). As to conditions: Fluo-4 calcium flux, at 10 µM; stronger effect = higher value.
The nature of assay [13]: calcium flux inhibitors in TRPC4/5HT1a cells, confirmation, counter-screen for TRPC4 inhibitor project, cell-based, second counter screen, HEK293 TRPC4/5HT1a, Fluo-4 (AID 434978;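 active = primary screen active whose calcium signal fell more than 3 SD beyond the full-serotonin control mean in both duplicate plates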;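 as to outcome: serotonin given first at submaximal then at maximal dose after compound preincubation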). As to conditions: Fluo-4 calcium flux, at 10 µM, serotonin added to trigger calcium flux; stronger effect = higher value.
Assay [14] deals with TRPC4 (mouse), co-expressed with 5HT1a in HEK293. Briefly: calcium flux potentiators in TRPC4/5HT1a cells, confirmation, counter-screen for TRPC4 potentiator project, cell-based, second counter screen, HEK293 TRPC4/5HT1a, Fluo-4 (AID 434979;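 active = signal rise over 3 SD above mean of control wells given weak agonist, in both repeats and first screen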). The settings on record: Fluo-4 calcium flux, at 10 µM, serotonin added at its EC20 dose; stronger effect = higher value.
Assay [15] in a line: calcium flux activation in mu-opioid HEK293 cells, confirmation, counter-screen for TRPC4 activator project, cell-based, HEK293 mu-opioid receptor line (AID 449723;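 active = hit in primary screen, with calcium signal over 5 SD above buffer well mean in both duplicates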;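 also: counter screen cells carry the mu-opioid receptor alone and lack TRPC4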). The settings on record: Fluo-4 calcium fluorescence, at 10 µM; stronger effect = higher value.
The nature of assay [16]: calcium flux enhancement in mu-opioid HEK293 cells, confirmation, counter-screen for TRPC4 allosteric potentiator project, cell-based, HEK293 mu-opioid receptor line (AID 449724;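 active = calcium signal rise more than 3 SD above the low-dose agonist control mean, in both duplicate plates and the primary screen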;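 also: HEK293 cells carrying mu-opioid receptor only with no TRPC4 channel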). The settings on record: Fluo-4 calcium flux, at 10 µM, compound added before EC20 DAMGO stimulus; stronger effect = higher value.

The text below walks through data of PubChem BioAssay.

For some of these results: Measured potencies and affinities stand elsewhere. Activity calls are given as the source filed them.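 The calls were made as follows, unless noted: active = membrane potential signal rise above negative control mean plus 3 SD in both duplicates, also active in the earlier TRPC4 screen; inactive = the rest.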

A word on the inhibition: it is how much of the control response was suppressed.

On to `COC(=O)c1cccc2c1-c1ccccc1/C2=N/O`, for which the result in assay [1], in [2], in assay [3], in assay [4], in assay [7] and in [8] was inactive. The result in assay [9], in assay [10], in assay [11], in [12], in [14] and in [15] was inactive. For the same compound, the result in [16] was inactive. For the same compound, the values for the inhibition in [5], in [6] and in assay [13] were 81% (active), 43% (active) and 27.9% (active), respectively.
As to `Clc1ccccc1CSc1nc2ccncc2[nH]1`, the outcome in assay [1], in [2], in [3], in [4], in [6] and in [7] was inactive. In addition, the result in [8], in assay [9], in assay [10], in [11], in assay [12] and in [13] was inactive. Besides, the result in assay [14], in assay [15] and in assay [16] was inactive. Also, the inhibition in [5] was 99% (active).
Turning to `CC(=O)C1=C(O)C(=O)N(Cc2ccccc2)C1c1ccc([N+](=O)[O-])cc1` (stereo unspecified), the result in assay [1], in assay [2], in [3], in assay [4], in [7] and in assay [8] was inactive. Further, the call in assay [9], in assay [10], in assay [11], in assay [12], in assay [14] and in assay [15] was inactive. In addition, in assay [16], the result was inactive. Also, the values for the inhibition in assay [5], in [6] and in [13] were 95% (active), 61% (active) and 34.5% (active), respectively.
On to `Cc1c(CCOC(=O)c2ccc([N+](=O)[O-])cc2)sc[n+]1CC(=O)c1ccccc1`, for which the outcome in assay [1], in assay [2], in [3], in [4], in [6] and in assay [7] was inactive. Further, the outcome in [8], in assay [9], in assay [10], in assay [11], in assay [12] and in assay [14] was inactive. The outcome in [15] and in [16] was inactive. The inhibition in assay [5] was 92% (active); in assay [13], 42.9% (active).
With `CCOC(=O)C1(Cc2cccc(F)c2)CCN(Cc2c(C)nn(CC)c2C)CC1`, the outcome in [1], in assay [2], in assay [3], in [4], in assay [6] and in assay [7] was inactive. For the same compound, the outcome in [8], in assay [9], in assay [10], in [11], in assay [12] and in assay [13] was inactive. Also, the result in assay [14], in [15] and in assay [16] was inactive. Further, the inhibition in assay [5] was 86% (active).
On to `CC(C)(C)NCc1ccccc1OCc1cccs1`, for which the result in [1], in assay [2], in [3], in assay [4], in assay [7] and in assay [8] was inactive. In addition, the compound was classed as inactive in [10], in assay [11], in assay [12], in [14], in [15] and in assay [16]. Moreover, the inhibition in assay [5] was 95% (active); in assay [6] it was 45% (active); in assay [9], 15% (active); in assay [13] it was 17.5% (active).
For `CC(C)CCN1CCN(Cc2ccsc2)CC1CCO` (stereo unspecified), the result in assay [1], in assay [2], in assay [3], in [4], in assay [7] and in assay [8] was inactive. Moreover, the outcome in assay [9], in assay [10], in assay [11], in assay [12], in assay [14] and in [15] was inactive. Besides, in assay [16], the outcome was inactive. In addition, the inhibition was 90% (active) in [5], 45% (active) in assay [6] and 33.8% (active) in [13].
With `O=[N+]([O-])c1ccc(O)c(C2=NNC(c3ccccc3F)C2)c1` (stereo unspecified), the activation is 87% (active) in assay [1], 8.52% (active) in assay [12] and 20.8% (active) in assay [15]. The result in assay [2], in assay [3], in assay [4], in assay [6], in assay [7] and in assay [8] was inactive. The compound was called inactive in assay [10], in assay [11], in assay [13], in [14] and in assay [16]. For the same compound, the inhibition in assay [5] is 55% (active); in assay [9], 50% (active).
In the case of `NC(=O)c1nsc(C(=O)N(Cc2ccc(F)cc2)C(C(=O)NCC2CCCO2)c2ccc(O)cc2)c1N` (stereo unspecified), the result in assay [1], in [2], in assay [3], in [4], in assay [6] and in assay [7] was inactive. Besides, the outcome in assay [8], in assay [9], in assay [10], in assay [11], in assay [12] and in assay [14] was inactive. The result in assay [15] and in assay [16] was inactive. For the same compound, the inhibition in [5] is 77% (active); in assay [13], 25.6% (active).
Take `Cc1ccc(NC(=O)CN2CCc3ccccc3C2)cc1S(=O)(=O)N1CCOCC1`: the outcome in [1], in assay [2], in [3], in assay [4], in assay [7] and in assay [8] was inactive. In addition, the compound was classed as inactive in assay [9], in [11], in assay [12], in assay [13], in assay [14] and in assay [15]. Besides, in [16], the result was inactive. Moreover, the inhibition in [5] was 92% (active); in assay [6], 46% (active). The activation in assay [10] is 30.5% (active).
With `Cc1ccc(C)c(S(=O)(=O)/N=C2\C=C(NS(=O)(=O)c3ccccc3)C(=O)c3ccccc32)c1`, the outcome in assay [1], in assay [2], in assay [3], in assay [4], in [6] and in [7] was inactive. Besides, the outcome in [8], in assay [10], in [11], in assay [12], in assay [13] and in [14] was inactive. Further, the result in assay [15] and in assay [16] was inactive. The inhibition was 92% (active) in [5] and 33% (active) in [9].
Turning to `O=C(c1ccc(Cl)c(Cl)c1)N(Cc1ccco1)c1ccc(O)cc1`, the outcome in assay [1], in assay [2], in assay [3], in [4], in assay [6] and in assay [7] was inactive. Further, the outcome in assay [8], in [9], in assay [10], in [11], in assay [12] and in [14] was inactive. In addition, the result in [15] and in assay [16] was inactive. The inhibition is 94% (active) in assay [5] and 32% (active) in assay [13].
Turning to `O=C(C[n+]1cc(-c2ccc(Cl)c(Cl)c2)n2c1CCC2)N1c2ccccc2Sc2ccccc21`, the result in assay [1], in [2], in assay [3], in [4], in assay [6] and in assay [7] was inactive. The outcome in assay [8], in [10], in [11], in assay [12], in assay [14] and in assay [15] was inactive. Besides, the result in assay [16] was inactive. Moreover, the values for the inhibition in [5], in [9] and in [13] were 75% (active), 53.5% (active) and 18.7% (active), respectively.
Take `N=c1c2c(n(Cc3ccccc3)c3c1CCC3)CCC2`: the outcome in assay [1], in assay [2], in [3], in assay [4], in assay [6] and in assay [7] was inactive. Also, the result in assay [8], in [10], in assay [11], in [12], in [14] and in assay [15] was inactive. Further, the result in assay [16] was inactive. Moreover, the inhibition in [5] was 65% (active); in assay [9], 53.5% (active); in [13], 37.3% (active).
As for `CN(C)CCCN(Cc1cc2cc3c(cc2[nH]c1=O)OCO3)C(=S)NCc1ccco1`, the outcome in assay [1], in [2], in assay [3], in assay [4], in assay [7] and in [8] was inactive. Further, the outcome in assay [9], in assay [10], in assay [11], in [12], in assay [14] and in assay [15] was inactive. For the same compound, the result in [16] was inactive. Also, the inhibition is 93% (active) in assay [5], 69% (active) in assay [6] and 26.8% (active) in [13].
As to `OCC1(CCCc2ccccc2)CCN(Cc2cc(F)ccc2F)CC1`, the outcome in assay [1], in assay [2], in [3], in [4], in assay [6] and in [7] was inactive. Moreover, the outcome in [8], in assay [9], in assay [10], in assay [11], in assay [12] and in [13] was inactive. In addition, the result in [14], in [15] and in assay [16] was inactive. Also, the inhibition in assay [5] is 92% (active).
